Molecular target: T1, Methionyl-tRNA synthetase, putative (Leishmania donovani (strain BPK282A1)) (UniProt E9BF75)
T1 sequence (whole entry): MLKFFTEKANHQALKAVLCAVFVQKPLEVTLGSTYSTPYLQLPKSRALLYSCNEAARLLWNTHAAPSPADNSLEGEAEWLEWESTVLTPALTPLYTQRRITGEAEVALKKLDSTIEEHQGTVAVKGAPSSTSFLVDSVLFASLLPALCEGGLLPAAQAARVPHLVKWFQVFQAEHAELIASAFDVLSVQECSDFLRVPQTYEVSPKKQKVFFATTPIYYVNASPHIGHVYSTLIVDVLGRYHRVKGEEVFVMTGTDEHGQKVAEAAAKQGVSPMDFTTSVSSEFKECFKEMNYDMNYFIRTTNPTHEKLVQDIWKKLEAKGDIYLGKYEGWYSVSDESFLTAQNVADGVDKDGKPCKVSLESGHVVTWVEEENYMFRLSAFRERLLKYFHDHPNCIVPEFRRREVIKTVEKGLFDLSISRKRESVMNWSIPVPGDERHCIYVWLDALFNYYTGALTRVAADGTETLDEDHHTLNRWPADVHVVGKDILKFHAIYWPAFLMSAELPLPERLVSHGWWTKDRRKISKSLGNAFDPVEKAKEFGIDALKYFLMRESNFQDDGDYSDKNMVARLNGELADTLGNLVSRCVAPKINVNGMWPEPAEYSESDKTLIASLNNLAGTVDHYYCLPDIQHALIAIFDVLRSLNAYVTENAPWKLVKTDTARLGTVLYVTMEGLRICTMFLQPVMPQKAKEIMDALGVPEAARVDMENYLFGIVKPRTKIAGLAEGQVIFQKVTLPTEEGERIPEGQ
Assay: Leishmania donovani Methionine tRNA synthetase (LdMetRS):v7. Dose response assay
Type: functional
Design: conc 80 nM, time 150 minutes

Question: Which PXC50 (MAX_EFFECT 0.0) does the source give for `O=C(N1CCOCC(O)C1)C1(c2ccc(Cl)cc2)CCC1` (stereo not drawn) here?
Answer: The PXC50 was < 4.

Question: What about the PXC50 (MAX_EFFECT -0.875656743) of the same compound?
Answer: Its PXC50 is < 4.

Question: What about the PXC50 (MAX_EFFECT -1.449275362) of the same compound?
Answer: The PXC50 was < 4.

Question: What does the source list for `Cn1ncc2c(NC3CCOCC3)nc(Nc3ccc(F)c(F)c3)nc21`?
Answer: PXC50 (BOTTOM 5.374646893, HILLSLOPE 1.78968519, MAX_EFFECT 52.27272727, TOP 55.59803221): 4.65; PXC50 (BOTTOM 9.100238565, HILLSLOPE 1.237667708, MAX_EFFECT 69.82591876, TOP 73.93326352): 5.4; PXC50 (MAX_EFFECT 40.52863436): < 4

Question: For `Cn1ncc2c(NCCc3nnn[nH]3)nc(Nc3ccc(F)c(F)c3)nc21`, which PXC50 (BOTTOM 6.583334695, HILLSLOPE 0.991501174, MAX_EFFECT 88.67924528, TOP 94.6320251) is on record?
Answer: Its PXC50 is 5.11.

Question: And the PXC50 (BOTTOM -5.664940327, HILLSLOPE 0.831663104, MAX_EFFECT 86.00508906, TOP 96.34066377)?
Answer: The PXC50 was 5.16.

Question: What about the PXC50 (BOTTOM -7.167085921, HILLSLOPE 0.718342131, MAX_EFFECT 85.0877193, TOP 100.1570552) of the same compound?
Answer: Its PXC50 is 5.14.

Question: Which results are given for `Cn1ncc2c(NCC(F)F)nc(Nc3ccc(F)c(F)c3)nc21`?
Answer: PXC50 (BOTTOM 1.581546444, HILLSLOPE 1.045254628, MAX_EFFECT 85.66037736, TOP 91.59899261): 5.09; PXC50 (BOTTOM 2.845790401, HILLSLOPE 0.765565912, MAX_EFFECT 91.60305344, TOP 108.0932569): 4.86; PXC50 (BOTTOM 5.50929664, HILLSLOPE 0.80038345, MAX_EFFECT 90.35087719, TOP 108.0671509): 4.81

Question: What does the source list for `NS(=O)(=O)c1cccc(Nc2ncccc2S(N)(=O)=O)c1`?
Answer: PXC50 (MAX_EFFECT 9.108159393): < 4; PXC50 (MAX_EFFECT 16.73553719): < 4; PXC50 (MAX_EFFECT 21.14537445): < 4

Question: Which results are given for `NC(=O)c1cc(Nc2ncccc2S(N)(=O)=O)cc(C(F)(F)F)c1`?
Answer: PXC50 (MAX_EFFECT 8.583690987): < 4; PXC50 (MAX_EFFECT 8.863198459): < 4; PXC50 (MAX_EFFECT 9.501187648): < 4

Question: How did the PXC50 (MAX_EFFECT 6.072106262) turn out when `NS(=O)(=O)c1ccc(Nc2ncccc2S(N)(=O)=O)cc1` was run?
Answer: The PXC50 was < 4.

Question: What about the PXC50 (MAX_EFFECT 13.21585903) of the same compound?
Answer: The PXC50 was < 4.

Question: What about the PXC50 (MAX_EFFECT 15.90909091) of the same compound?
Answer: Its PXC50 is < 4.

Question: `CNS(=O)(=O)c1cccnc1Nc1cccc(C(F)(F)F)c1` was tested. Which PXC50 (MAX_EFFECT 3.524229075) did it give?
Answer: The PXC50 was < 4.

Question: What about the PXC50 (MAX_EFFECT 5.165289256) of the same compound?
Answer: Its PXC50 is < 4.

Question: What about the PXC50 (MAX_EFFECT 6.451612903) of the same compound?
Answer: Its PXC50 is < 4.

Question: How did the PXC50 (MAX_EFFECT 2.127659574) turn out when `Cn1ncc2c(NCCO)nc(Nc3ccccc3S(N)(=O)=O)nc21` was run?
Answer: The PXC50 was < 4.

Question: And the PXC50 (MAX_EFFECT 3.652968037)?
Answer: Its PXC50 is < 4.

Question: And the PXC50 (MAX_EFFECT 13.39622642)?
Answer: The PXC50 was < 4.

Question: How did the PXC50 (MAX_EFFECT 7.969639469) turn out when `Cn1ncc2c(NCCO)nc(NCc3cccnc3)nc21` was run?
Answer: The PXC50 was < 4.

Question: And the PXC50 (MAX_EFFECT 8.113207547)?
Answer: The PXC50 was < 4.

Question: And the PXC50 (MAX_EFFECT 12.78538813)?
Answer: Its PXC50 is < 4.

Question: Which results are given for `CCc1cccc(Nc2nc(NCCO)c3cnn(C)c3n2)c1`?
Answer: PXC50 (MAX_EFFECT 6.404958678): < 4; PXC50 (MAX_EFFECT 25.11013216): < 4; PXC50 (MAX_EFFECT 42.00385356): < 4

Question: `COc1ccccc1CN1CCC(c2nn(CCN)c3nccnc23)C1` (stereo not drawn) was tested. Which PXC50 (BOTTOM 6.910506635, HILLSLOPE 2.152998005, MAX_EFFECT 63.75838926, TOP 91.48778108) did it give?
Answer: The PXC50 was 4.15.

Question: And the PXC50 (BOTTOM -1.343168311, HILLSLOPE 1.212343279, MAX_EFFECT 59.72222222, TOP 92.89137202)?
Answer: Its PXC50 is 4.23.

Question: And the PXC50 (BOTTOM -1.505582699, HILLSLOPE 1.035538343, MAX_EFFECT 55.28596187, TOP 100.0)?
Answer: Its PXC50 is 4.07.

Question: `Cn1ncc2c(NCCO)nc(Nc3ccccc3)nc21` was tested. Which PXC50 (MAX_EFFECT 42.26415094) did it give?
Answer: The PXC50 was < 4.

Question: What about the PXC50 (MAX_EFFECT 47.32824427) of the same compound?
Answer: Its PXC50 is < 4.

Question: What about the PXC50 (MAX_EFFECT 49.56140351) of the same compound?
Answer: Its PXC50 is < 4.

Question: `Cn1ncc2c(NCCO)nc(NCc3cccc(F)c3)nc21` was tested. Which PXC50 (MAX_EFFECT 8.142493639) did it give?
Answer: Its PXC50 is < 4.

Question: And the PXC50 (MAX_EFFECT 8.301886792)?
Answer: Its PXC50 is < 4.

Question: What about the PXC50 (MAX_EFFECT 9.649122807) of the same compound?
Answer: The PXC50 was < 4.

Question: What does the source list for `OCCCNc1nccc(Nc2cccc(C(F)(F)F)c2)n1`?
Answer: PXC50 (MAX_EFFECT 6.834532374): < 4; PXC50 (MAX_EFFECT 6.86695279): < 4; PXC50 (MAX_EFFECT 9.976247031): < 4

Question: Which PXC50 (MAX_EFFECT 2.721088435) does the source give for `Cc1cnn(CCNCc2c(C)nn(CCO)c2C)c1` here?
Answer: The PXC50 was < 4.

Question: What about the PXC50 (MAX_EFFECT 5.072463768) of the same compound?
Answer: The PXC50 was < 4.

Question: And the PXC50 (MAX_EFFECT 8.23117338)?
Answer: The PXC50 was < 4.

Question: Which PXC50 (MAX_EFFECT 16.69829222) does the source give for `CC(CO)Nc1nc(Nc2cccc(C(F)(F)F)c2)nc2c1cnn2C` (stereo not drawn) here?
Answer: Its PXC50 is < 4.

Question: And the PXC50 (MAX_EFFECT 21.69811321)?
Answer: The PXC50 was < 4.

Question: And the PXC50 (MAX_EFFECT 22.37442922)?
Answer: The PXC50 was < 4.

Question: For `COCCNc1nc(Nc2ccc(F)c(F)c2)nc2c1cnn2C`, which PXC50 (BOTTOM 0.0, HILLSLOPE 0.788642153, MAX_EFFECT 89.69957082, TOP 101.1762058) is on record?
Answer: The PXC50 was 5.15.

Question: What about the PXC50 (BOTTOM 0.0, HILLSLOPE 0.880096509, MAX_EFFECT 92.63657957, TOP 99.00872691) of the same compound?
Answer: Its PXC50 is 5.23.

Question: And the PXC50 (BOTTOM -0.84748474, HILLSLOPE 0.841528212, MAX_EFFECT 93.81044487, TOP 101.2621412)?
Answer: The PXC50 was 5.29.

Question: `COc1cc(Nc2nc(NCCO)c3cnn(C)c3n2)cc(C(F)(F)F)c1` was tested. Which PXC50 (MAX_EFFECT 10.13215859) did it give?
Answer: Its PXC50 is < 4.

Question: What about the PXC50 (MAX_EFFECT 10.95041322) of the same compound?
Answer: Its PXC50 is < 4.

Question: What about the PXC50 (MAX_EFFECT 12.18568665) of the same compound?
Answer: Its PXC50 is < 4.

Question: How did the PXC50 (BOTTOM 4.743177934, HILLSLOPE 1.089829687, MAX_EFFECT 75.04332756, TOP 100.0) turn out when `Cc1cnn(CC2CCCN2Cc2nc(C)c3ccccc3n2)c1` (stereo not drawn) was run?
Answer: Its PXC50 is 4.32.

Question: What about the PXC50 (BOTTOM 12.95021696, HILLSLOPE 2.00591159, MAX_EFFECT 86.80555556, TOP 100.0) of the same compound?
Answer: The PXC50 was 4.37.

Question: What about the PXC50 (BOTTOM -2.883731045, HILLSLOPE 1.436435191, MAX_EFFECT 78.52348993, TOP 84.80947153) of the same compound?
Answer: The PXC50 was 4.63.

Question: Which results are given for `Cc1nc(CN(C)CC2CCCN2c2cccnn2)nc2ccccc12` (stereo not drawn)?
Answer: PXC50 (BOTTOM 6.94309251, HILLSLOPE 1.363298468, MAX_EFFECT 83.49834983, TOP 100.0): 4.46; PXC50 (BOTTOM 8.751319867, HILLSLOPE 2.615595336, MAX_EFFECT 78.85304659, TOP 100.0): 4.21; PXC50 (BOTTOM -1.910835363, HILLSLOPE 2.399208882, MAX_EFFECT 79.71014493, TOP 90.01694606): 4.37

From ChEMBL document CHEMBL3988442, “University of Dundee, Small-Polar-MMV Screening Library” (2021)
